Data from PubChem BioAssay AID1053126 (Broad Institute, 2014).
Results with a measured potency or affinity are listed apart. Calls of active or inactive are those of the source.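 How the source made its calls: active means cell killing with a fitted half-effect concentration at or below twice the top valid dose; inconclusive means flat curve with 30 to 70 percent drop, or poor fit; inactive means the rest.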

Test: HEK293T cell cytotoxicity, dose response, cytotoxicity control, ATP luminescence, cherry-pick, set 6 (AID 1053126)
Conditions: HEK293T viability, CellTiter-Glo ATP luminescence, 72 h; series mostly up to 26 µM

| SMILES | outcome |
| --- | --- |
| Nc1ccc2ccc3cccc[n+]3c2c1 | inactive |
| CC(C)OP(=O)(O)NC(=O)c1ccccc1 | inactive |
| CC12CC(c3ccccc3O1)C(C(=O)OCc1ccccc1)C(=O)N2 (stereo not drawn) | inactive |
